Compounds with a hit are over-represented: about 19% of the library has one in this group of screens.
ELG1 repair inh – inhibitors of ELG1-dependent DNA repair in HEK293T cells; HEK293T ELG1-luciferase reporter, luminescence, 16 h; DNA damage induced by 5-fluorouridine; Potency, µM (highest dose often 46.1 µM), inactives show top-dose activity change, negative = inhibition, hits mostly inhibitors; 330,000 tested, 2.3% active; further: potency means the concentration at half of the fitted maximal effect; nearly all actives have a fitted effect of over 55% in size
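Overnight (16 hr) co-exposure of 2,000 cells/well to 5-fluorouridine and compound at 37 °C preceded detection. Luciferase was quantified via ONE-Glo luminescence; loss of signal denotes inhibition.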
IL-1B inflam inh – blocks inflammasome-driven IL-1 beta release; THP-1 LPS/ATP IL-1B secretion, AlphaLISA, 16 h; stronger effect = lower value; activity change, % at 57.5 µM; 360,000 tested, 4.7% active; AID 743279; in the data active means activity change below about -50%; inconclusive means mostly about -30% to -49%
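Secreted IL-1B measured by AlphaLISA bead assay after 16 h compound exposure of THP-1 cells; compounds (final up to 57.5 uM) added 1 h before LPS (250 ng/mL) and ATP (1.25 mM) stimulation; lower signal means less secretion.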
DT40 TDP1 no CPT – qHTS for Inhibitors of human tyrosyl-DNA phosphodiesterase 1 (TDP1): qHTS in cells in absence of CPT; DT40 Tdp1-/- hTDP1 cells, no CPT, ATP luminescence, 48 h; Potency, µM (series often up to 46.2 µM), for inactives: top-dose activity change, negative = growth inhibition, hits mostly inhibitors; 420,000 tested, 15% active; AID 686978, 2013; further: potency means the concentration at half of the fitted maximal effect; nearly all actives have a fitted effect of over 55% in size
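Growth of hTDP1-complemented DT40 Tdp1-knockout cells is measured by ATP luminescence after at least 48 hr compound exposure at 37 °C, with DMSO substituting for the 20 nM CPT used in the parallel screen.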
Giardia killer – kills Giardia lamblia. Giardia lamblia trophozoite viability. activity change, % at 7.66 µM, hits read low. 340,000 tested, 0.15% active; in the data active means activity change below about -80%; inconclusive means between about -30% and that limit;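 further: parasites exposed to compound for two days anaerobically before the ATP read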
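Giardia trophozoites, 100 cells per well, were exposed to compounds for 48 hrs at 37 deg C under anaerobic conditions; viability was then read as ATP content by bioluminescence after 15-30 min at room temperature.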
TDP1 block – inhibitors of human tyrosyl-DNA phosphodiesterase TDP1; Q9NUW8; recombinant TDP1, AlphaScreen DNA substrate cleavage; Potency, µM (titrated, usually from 130 µM), without a hit: top-dose activity change, negative = inhibition, most hits filed as inhibitors; 350,000 tested, 0.28% active; further: potency means the concentration at half of the fitted maximal effect; nearly all actives have a fitted effect of over 40% in size
Target sequence (Q9NUW8 whole entry, looked up): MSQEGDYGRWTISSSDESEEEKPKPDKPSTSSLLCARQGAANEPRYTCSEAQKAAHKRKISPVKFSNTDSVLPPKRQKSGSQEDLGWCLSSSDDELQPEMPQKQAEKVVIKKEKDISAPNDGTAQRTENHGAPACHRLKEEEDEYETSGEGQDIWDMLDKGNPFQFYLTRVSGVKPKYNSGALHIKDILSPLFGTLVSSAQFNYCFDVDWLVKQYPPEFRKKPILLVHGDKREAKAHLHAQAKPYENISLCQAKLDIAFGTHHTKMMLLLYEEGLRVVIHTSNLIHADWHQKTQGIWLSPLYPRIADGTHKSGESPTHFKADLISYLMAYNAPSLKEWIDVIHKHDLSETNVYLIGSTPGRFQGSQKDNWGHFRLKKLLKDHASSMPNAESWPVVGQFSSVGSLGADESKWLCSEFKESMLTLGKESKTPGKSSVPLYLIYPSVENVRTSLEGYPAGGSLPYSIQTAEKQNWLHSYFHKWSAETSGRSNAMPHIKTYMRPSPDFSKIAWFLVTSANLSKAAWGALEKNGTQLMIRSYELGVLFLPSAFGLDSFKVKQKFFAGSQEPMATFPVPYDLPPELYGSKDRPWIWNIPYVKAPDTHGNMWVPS
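Recombinant E. coli-expressed Tdp1 (1 nM) preincubated with compound 15 min at RT, then 5'-biotin/3'-phosphotyrosine-FITC DNA substrate (15 nM) added for 5 min. AlphaScreen beads (10 ug/ml) added, 10 min RT; tyrosine-FITC cleavage read as signal loss.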
DT40 TDP1 CPT – growth inhibition of DT40 Tdp1-/-;hTDP1 cells with camptothecin (screen for TDP1 inhibitors) | chicken DT40 Tdp1-/-;hTDP1 cells + 20 nM CPT, ATP luminescence, 48 h | Potency, µM (highest dose often 46.2 µM), without a hit: at the top dose activity change, negative = growth inhibition, actives largely listed as inhibitors | 420,000 tested, 12% active; further: potency means the concentration at half of the fitted maximal effect; nearly all actives have a fitted effect of over 55% in size
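Chicken DT40 Tdp1-/- cells stably complemented with human TDP1 were seeded at 400 cells/well in medium containing 20 nM camptothecin, exposed to pin-transferred compounds, and grown at 37 °C for at least 48 hr. Viability was read as ATP luminescence.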
* hit, by the source's call; ? = inconclusive; nt = no result given; [ ] = dose if it differs, or a comment. Unless noted, the call rests on the fitted dose curve; in most records, active means well fitted curve in the direction sought with a large enough effect; inconclusive means small, poorly fitted or top-dose-only effect, or another doubt; inactive means no such curve, though single readings can be large; an effect the other way counts as inactive or inconclusive. On the % scale 0 is the no-effect control and ±100 the full control effect.

SMILES	ELG1 repair inh	IL-1B inflam inh	DT40 TDP1 no CPT	Giardia killer	TDP1 block	DT40 TDP1 CPT
CCn1c(S(=O)(=O)O)nc2ccccc21	16.9%	4.6	7.8%	-10.0	-1.2%	3.8%
CC(C)(C)OC(=O)C[C@@H]1C/C=C\C[C@H](CC(=O)N[C@H](CO)Cc2ccccc2)C(=O)N[C@@H](Cc2ccccc2)COC1=O	?	-11.1	?	22.4	1.3%	?
COc1ccc(C(=O)N/N=C/c2ccccc2C(=O)O)cc1OC	-2.1%	0.0	-20.3%	7.6	1.9%	-5.1%
CCOc1cc(C(=O)N=c2sccn2C)cc(Br)c1OC	?	?	18.4µM*	17.9	0.6%[56.1 µM]	18.4µM*
Cc1cccc(C)c1OCC(=O)N/N=C/c1ccc2c(c1)OCO2	-3.5%	42.5	3.66µM*	-3.9	-3.1%	2.91µM*
CCOc1cc(-c2ccc(OC(=O)c3ccc(OC)cc3)c(OC)c2)cc(=O)c2c(C)oc(C)c12	nt	nt	18.4µM*	nt	4.9%	14.6µM*
CCOC(=O)C1CCCN(S(=O)(=O)c2ccc(S(=O)(=O)N(CC)CC)cc2)C1 (stereo not given)	?	24.0	1.46µM*	-13.2	2.6%	2.91µM*
CCOC(=O)C1CCN(C(=O)CC(C)S(=O)(=O)c2ccc3c(c2)NC(=O)CO3)CC1 (stereo not given)	-10.2%	19.8	12.5%	-0.2	0.5%	-4.4%
COc1cc(OC)c(NC2=C(c3ccc(C(F)(F)F)cc3)C(=O)c3ccccc32)cc1Cl	nt	nt	23.1µM*	nt	2.1%[12.3 µM]	?
Cc1ccc(NC(=O)Cn2c(=O)n(CCc3ccccc3)c(=O)c3c4c(sc32)CCCC4)c(C)c1	nt	nt	4.9%	nt	1.8%	5.1%
Cc1ccc(C(=O)N/C(=C\c2cccs2)c2nc3ccccc3[nH]2)cc1	2.2%	24.2	?	9.5	2.6%	16.4µM*
CN(c1ccc(C(=O)N2CCCCC2)cc1)S(=O)(=O)c1cccs1	-11.1%	0.3	?	-1.7	0.8%	?
COc1ccccc1Nc1nc(N2CCCC2)nc(N2CCOCC2)n1	nt	nt	nt	2.0	nt	nt
COc1cccc(C(C(=O)NC2CCCC2)N2CCN(c3cc(C)nc4ccccc34)CC2)c1OC (stereo not given)	nt	-19.8	20.6µM*	nt	nt	23.1µM*
COc1cc(NC(=O)Nc2cccc(C(C)=O)c2)cc(OC)c1OC	?	-0.7	-11.9%	6.3	5.2%	1.3%
COc1cc(OC)c(/C=C/c2c3ccccc3cc[n+]2C)c(OC)c1	nt	nt	0.0891µM*	nt	nt	0.316µM*
CCN(CC)c1ccc(S(=O)(=O)N2CCOCC2)cc1NC(=O)COC(=O)c1cccnc1SC	-26.1%	-0.1	16.4µM*	16.0	8.0%	?
CCOc1ccccc1CNC(=O)CCCN1C(=O)c2cccnc2Oc2ccc(Cl)cc21	nt	nt	?	nt	5.0%	?
Cc1cccc(OCCCSc2nc3ccc(C)cc3[nH]2)c1	12.3%	-72.2*	?	9.8	5.6%	?
C=CCN(C)CCCCCCOc1ccc(C(=O)c2ccc(Br)cc2)c(F)c1	nt	nt	5.01µM*	nt	8.9%	5.01µM*
CC1(C)Cc2c(cnn2-c2cccc(F)c2)C(NC(=O)CN2CCCC2=O)C1 (stereo not given)	0.0%	-25.1	?	23.1	2.3%	-12.2%
Cc1ccc(CS(=O)(=O)c2ncc(Cl)c(C(=O)Nc3ccc(OC(F)F)cc3)n2)cc1	?	-103.4*	3.66µM*	2.1	3.3%	3.66µM*
Cc1nnc(NC(=O)c2ccc(F)c(S(=O)(=O)N3CCOCC3)c2)s1	?	14.6	-7.9%	16.9	2.2%	-3.0%
CCOc1cccc(C(=O)Nc2ccccc2C(=O)N2CCN(C)CC2)c1	8.4%	6.6	1.2%	-3.3	2.0%[56.1 µM]	9.3%
Cc1cc(=O)[nH]c(SCC(=O)Nc2nc(-c3ccccc3)c(-c3ccccc3)o2)n1	22.1%	-11.3	-20.9%	-10.3	3.0%	4.5%
SMILES	ELG1 repair inh	IL-1B inflam inh	DT40 TDP1 no CPT	Giardia killer	TDP1 block	DT40 TDP1 CPT
COc1cc(NC(=O)C2CCN(c3nc4ccccc4nc3C(F)(F)F)CC2)cc(OC)c1	nt	nt	25.9µM*	nt	-2.6%	16.4µM*
Cc1cccc(NS(=O)(=O)c2ccc3c(c2)CCCN3C(=O)C2CCC2)c1C	nt	nt	?	nt	6.6%	20.6µM*
C/C(=N\NC(=O)CNc1cccc(C(F)(F)F)c1)c1cccs1	12.4%	-6.7	?	-4.3	-1.2%	9.5%
Cn1c(=O)[nH]c(=O)c2c1nc([N+](=O)[O-])n2Cc1ccccc1	14.6µM*	nt	1.03µM*	2.0	5.5%	0.651µM*
COc1ccc(/C=C/C(=O)c2ccc(C(=O)/C=C/c3ccc(OC)c(OC)c3)cc2)cc1OC	?	-24.8	5.8µM*	-13.0	nt	7.31µM*
COc1ccc(/C=C/C(=O)c2ccc(O)cc2O)cc1OC	nt	nt	14.6µM*	nt	18.7%	?
C=CCC(C(=O)NC(C)c1ccccc1)C(=O)NC(C)c1ccccc1 (stereo not given)	4.0%	9.4	-27.8%	26.3	nt	?
COc1ccc(S(=O)(=O)NCCc2sc(-c3cccnc3)nc2C)cc1OC	nt	nt	nt	nt	2.2%	nt
COC(CNC(=O)c1cccc2c1C(=O)N(Cc1cccnc1)C2)OC	?	-19.1	-20.7%	7.3	5.1%	3.7%
Cc1ccc(C(O)CCc2ccc(N)cc2)cc1 (stereo not given)	0.8%	-21.5	-10.2%	-4.0	nt	3.6%
CCOC(=O)CCCCCC(=O)Nc1ccc2c(c1)C(=O)N([C@@H](C)CO)C[C@@H](C)[C@H](CN(C)C(=O)c1ccncc1)OCCCC[C@H](C)O2	nt	-1.1	-1.0%	nt	nt	-14.8%

Screens: PubChem BioAssay, National Center for Advancing Translational Sciences (NCATS)
